PubChem BioAssay (Tox21)
Records with an inconclusive call do not appear. A call without a number means that no potency is given here. Calls of active or inactive are those of the source. Unless noted, the call rests on the fitted dose curve; in most records, active means well fitted curve in the direction sought with a large enough effect in the repeat runs; inconclusive means weak or mixed curves; inactive means no such curve, though single readings can be large; an effect the other way counts as inactive or inconclusive.

Tested on: not listed separately
Experiment: qHTS assay to identify small molecule antagonists of the thyroid receptor (TR) signaling pathway - cell viability counter screen (AID 743064); further: nearly all actives have a fitted effect of over 50% in size; further: potency means the concentration at half of the fitted maximal effect
Conditions: GH3.TRE-Luc viability, CellTiter-Fluor, 24 h; series mostly up to 70.3 µM
Outline: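 Counter screen for cytotoxicity: compound plus T3 (1 nM final) on GH3.TRE-Luc cells, 23.5 h at 37 °C, then fluorescence viability readout with CellTiter-Fluor.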

| SMILES | Potency | activity change, negative = cytotoxic |
| --- | --- | --- |
| COc1ccc(CCN(C)CCCC(C#N)(c2cc(OC)c(OC)c(OC)c2)C(C)C)cc1OC (stereo not drawn) | 29.8 µM (active) |  |
| C=CCCCCCCCCC=O | inactive |  |
| NC(=O)c1cn(Cc2c(F)cccc2F)nn1 | inactive |  |
| NC(CSCC(=O)O)C(=O)O (stereo not drawn) | inactive |  |
| CC(=O)c1ccccc1O | inactive |  |
| COC(=O)CCSCCC(=O)OC | inactive |  |
| CC(=O)N(CC(O)CO)c1c(I)c(C(=O)NCCO)c(I)c(C(=O)NCC(O)CO)c1I (stereo not drawn) | inactive |  |
| Cc1[nH]c(=O)c(C#N)cc1-c1ccc2nccn2c1 | inactive |  |
| C=CCOCC(CC)(CO)COCC=C | inactive |  |
| Cc1ccc(=O)n(-c2ccccc2)c1 | inactive |  |
| COC(=O)c1c(Cl)c(Cl)c(C(=O)OC)c(Cl)c1Cl | inactive |  |
| CC1=CC(C)C(C=O)CC1 (stereo not drawn) | inactive |  |
| N[C@H](C(=O)O)c1ccc(O)cc1 | inactive |  |
| CO/N=C(/C(=O)N[C@@H]1C(=O)N2C(C(=O)OCOC(=O)C(C)(C)C)=C(C)CS[C@H]12)c1csc(N)n1 | inactive |  |
| COc1ccc2c(c1)c(CC(=O)OCC(=O)O)c(C)n2C(=O)c1ccc(Cl)cc1 | inactive |  |
| CCCCCCCCS(=O)(=O)Cl | inactive |  |
| COC(=O)[C@@H](N)Cc1ccc(O)c(O)c1 | 21.1 µM (active) |  |
| O=S(O)CO | inactive |  |
| CC(C)NCC(O)c1ccc(NS(C)(=O)=O)cc1 (stereo not drawn) | inactive |  |
| CCCCNC(=O)NCCCC | inactive |  |
| CCC(C)S (stereo not drawn) |  | 23.6% [at 3.79 µM] (inactive) |
| N#Cc1ccc(C2CCCc3cncn32)cc1 (stereo not drawn) | inactive |  |
| CCCCOCCOCCOCc1cc2c(cc1CCC)OCO2 | inactive |  |

Tested on: not listed separately
Experiment: qHTS assay to identify small molecule antagonists of the thyroid receptor (TR) signaling pathway (AID 743065); further: nearly all actives have a fitted effect of over 55% in size; further: potency means the concentration at half of the fitted maximal effect
Conditions: GH3.TRE-Luc, T3-stimulated luciferase inhibition, 23.5 h; series mostly up to 70.3 µM
Outline: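 GH3.TRE-Luc rat pituitary cells carrying two TR response elements driving luciferase were plated for 4 h, given compound plus 1 nM T3 (final), and incubated 23.5 h at 37 C. ONE-Glo luminescence measured reporter inhibition; CellTiter-Fluor fluorescence tracked cytotoxicity.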

| SMILES | Potency | activity, negative = inhibition |
| --- | --- | --- |
| O=c1cc(CO)occ1O | inactive |  |
| NS(=O)(=O)c1cc(C(=O)O)cc(N2CCCC2)c1Oc1ccccc1 | inactive |  |
| CCOC(C)(C)C | inactive |  |
| NC(=O)c1cn(Cc2c(F)cccc2F)nn1 | inactive |  |
| O=C(O)CCCl | inactive |  |
| CC(=O)c1ccccc1O | inactive |  |
| COC(=O)CCSCCC(=O)OC | inactive |  |
| CC(=O)N(CC(O)CO)c1c(I)c(C(=O)NCCO)c(I)c(C(=O)NCC(O)CO)c1I (stereo not drawn) | inactive |  |
| Cc1[nH]c(=O)c(C#N)cc1-c1ccc2nccn2c1 | inactive |  |
| C=CCOCC(CC)(CO)COCC=C | inactive |  |
| COC(=O)NN | inactive |  |
| CC(C)(O)C#CC(C)(C)O | inactive |  |
| OCCCC1CCCCC1 | inactive |  |
| CC1=CC(C)C(C=O)CC1 (stereo not drawn) | inactive |  |
| COc1ccc2c(c1)c(CC(=O)OCC(=O)O)c(C)n2C(=O)c1ccc(Cl)cc1 | inactive |  |
| CCO/C([O-])=N/c1c[n+](N2CCOCC2)no1 | inactive |  |
| CCCCCCCCS(=O)(=O)Cl | inactive |  |
| COC(=O)[C@@H](N)Cc1ccc(O)c(O)c1 | 23.7 µM (active) |  |
| ClC(Cl)(Br)Br | inactive |  |
| CC(C)NCC(O)c1ccc(NS(C)(=O)=O)cc1 (stereo not drawn) | inactive |  |
| COC(=O)C1=C(C)NC(C)=C(C(=O)OC)C1c1ccccc1[N+](=O)[O-] | 30.7 µM (active) |  |
| CCC(C)S (stereo not drawn) |  | 10.9% [at 3.79 µM] (inactive) |
| CC(C)(CC(=O)O)C(=O)O | inactive |  |
| CN1CCC(=C2c3ccccc3CC(=O)c3sccc32)CC1 | 23.7 µM (active) |  |

Tested on: thyroid hormone receptor (rat, GH3 cells)
Experiment: qHTS assay to identify small molecule agonists of the thyroid receptor (TR) signaling pathway (AID 743066; calls by dose curve)
Conditions: GH3.TRE-Luc cells, TR agonist luciferase, 24 h; series mostly up to 83.9 µM

| SMILES | outcome | activation |
| --- | --- | --- |
| COc1ccc(CCN(C)CCCC(C#N)(c2cc(OC)c(OC)c(OC)c2)C(C)C)cc1OC (stereo not drawn) | inactive |  |
| O=c1cc(CO)occ1O | inactive |  |
| NS(=O)(=O)c1cc(C(=O)O)cc(N2CCCC2)c1Oc1ccccc1 | inactive |  |
| CCOC(C)(C)C | inactive |  |
| C=CCCCCCCCCC=O | inactive |  |
| NC(=O)c1cn(Cc2c(F)cccc2F)nn1 | inactive |  |
| O=C(O)CCCl | inactive |  |
| NC(CSCC(=O)O)C(=O)O (stereo not drawn) | inactive |  |
| CC(=O)c1ccccc1O | inactive |  |
| COC(=O)CCSCCC(=O)OC | inactive |  |
| CC(=O)N(CC(O)CO)c1c(I)c(C(=O)NCCO)c(I)c(C(=O)NCC(O)CO)c1I (stereo not drawn) | inactive |  |
| Cc1[nH]c(=O)c(C#N)cc1-c1ccc2nccn2c1 | inactive |  |
| C=CCOCC(CC)(CO)COCC=C | inactive |  |
| COC(=O)c1c(Cl)c(Cl)c(C(=O)OC)c(Cl)c1Cl | inactive |  |
| COC(=O)NN | inactive |  |
| CC(C)(O)C#CC(C)(C)O | inactive |  |

| SMILES | outcome | activation |
| --- | --- | --- |
| OCCCC1CCCCC1 | inactive |  |
| CC1=CC(C)C(C=O)CC1 (stereo not drawn) | inactive |  |
| CO/N=C(/C(=O)N[C@@H]1C(=O)N2C(C(=O)OCOC(=O)C(C)(C)C)=C(C)CS[C@H]12)c1csc(N)n1 | inactive |  |
| COc1ccc2c(c1)c(CC(=O)OCC(=O)O)c(C)n2C(=O)c1ccc(Cl)cc1 | inactive |  |
| CCO/C([O-])=N/c1c[n+](N2CCOCC2)no1 | inactive |  |
| CCCCCCCCS(=O)(=O)Cl | inactive |  |
| COC(=O)[C@@H](N)Cc1ccc(O)c(O)c1 | inactive |  |
| O=S(O)CO | inactive |  |
| ClC(Cl)(Br)Br | inactive |  |
| CC(C)NCC(O)c1ccc(NS(C)(=O)=O)cc1 (stereo not drawn) | inactive |  |
| COC(=O)C1=C(C)NC(C)=C(C(=O)OC)C1c1ccccc1[N+](=O)[O-] | inactive |  |
| CCC(C)S (stereo not drawn) |  | 1.37% [at 3.63 µM] (inactive) |
| CCCCOCCOCCOCc1cc2c(cc1CCC)OCO2 | inactive |  |
| CC(C)(CC(=O)O)C(=O)O | inactive |  |
| CN1CCC(=C2c3ccccc3CC(=O)c3sccc32)CC1 | inactive |  |
